Assay results published in PubChem BioAssay AID803 (The Scripps Research Institute Molecular Screening Center, 2007).
Screen size: about 140,000 compounds; about 680 (0.49%) were called active. Shown is part of a subset that was picked to be rich in actives. Unmarked numbers belong to inactive results. Cut-off read from the data, not from the text of the source: active = activation above about 5% (passing the limit was not always enough); inactive = the rest.

target: Galanin receptor type 2 (Homo sapiens) (UniProt O43603); test: GALR2 receptor agonists, primary screen, cell-based (AID 803); conditions: GALR2-expressing cells, agonist activation read-out; active compounds read high; concentration not given here;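 note: 0% = vehicle buffer wells and 100% = reference agonist at full effect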
Sequence (O43603 whole entry, looked up): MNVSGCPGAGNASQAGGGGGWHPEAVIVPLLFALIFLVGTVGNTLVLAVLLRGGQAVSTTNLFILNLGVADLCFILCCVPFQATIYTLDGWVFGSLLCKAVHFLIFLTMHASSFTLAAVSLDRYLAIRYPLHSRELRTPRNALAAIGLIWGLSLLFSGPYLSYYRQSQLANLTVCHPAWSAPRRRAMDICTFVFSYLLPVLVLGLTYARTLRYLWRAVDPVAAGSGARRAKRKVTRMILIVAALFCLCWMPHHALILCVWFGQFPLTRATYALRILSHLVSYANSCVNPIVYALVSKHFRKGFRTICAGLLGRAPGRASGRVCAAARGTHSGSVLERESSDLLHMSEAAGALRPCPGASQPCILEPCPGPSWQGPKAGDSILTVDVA

Structure (SMILES)	activation
COc1cc(Cn2c(N)c(C(=O)NCc3ccco3)c3nc4ccccc4nc32)cc(OC)c1OC	25% (active)
Cc1ccc(-n2c(-c3ccc([N+](=O)[O-])cc3)nc3ccccc3c2=O)cc1	-0.79%
CCOC(=O)c1c(N)n(Cc2ccccc2)c2nc3ccccc3nc12	-0.61%
O=C1NC(=O)N(c2ccc(F)cc2)C(=O)/C1=C/c1ccc2c(c1)CCCN2Cc1ccccc1	-0.69%
CCOC(=O)c1c(N)n(CCN2CCOCC2)c2nc3ccccc3nc12	1.16%
Cc1cccc(N2C(=O)NC(=O)/C(=C\c3cnn(-c4ccccc4)c3)C2=O)c1	34.2% (active)
CCOP(=O)(OCC)C(NC(=O)c1ccc(C)cc1)C(Cl)(Cl)Cl (stereo not given)	-0.73%
CN1CCN(C(=S)SCC(=O)Nc2ccc(Cl)cc2C(=O)c2ccccc2)CC1	-0.06%
COc1c(O)ccc2c1-c1c3c(cc4c1C(C2)N(C)CC4)OCO3 (stereo not given)	-1.66%
CC(=O)c1c(C)n(C(C)C)c2ccc(O)cc12	0.6%
